# Assay results as given in PubChem BioAssay.
# Where “and” joins values, the source holds several entries; their conditions need not be identical. Equal entries are not always repeated. Results filed as inconclusive are left out. Calls of active or inactive are those of the source. Rule as the data show it, unless noted: active = inhibition above about 80%; inactive = the rest.
# Tests used:
# [1] = LFS_MB_1R medulloblastoma cell growth inhibition, synergistic combos for chromothripsis tumors, cisplatin or BGB combos (AID 1671452); conditions: LFS_MB_1R medulloblastoma cells, stronger effect = higher value;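 also: cells exposed for 96 hours before readout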
# [2] = CRL2098 osteosarcoma cell growth inhibition, synergistic combos for chromothripsis tumors, BGB or cisplatin IC20 combos (AID 1671454); conditions: CRL2098 osteosarcoma cells, drug combinations, stronger effect = higher value;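 also: cells exposed for 96 h before readout; 0% = vehicle DMSO and 100% = killing by high DMSO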
# [3] = HD-MB03 medulloblastoma cell growth inhibition, synergistic combos for chromothripsis tumors, BGB or cisplatin IC20 combos (AID 1671455; in the data active = inhibition above about 83%;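 also: 0% = vehicle DMSO and 100% = high DMSO as cytotoxic control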); conditions: HD-MB03 medulloblastoma cells, stronger effect = higher value
# [4] = UWB1.289 ovarian carcinoma cell growth inhibition, synergistic combos for chromothripsis tumors, BGB or cisplatin combos (AID 1671456); conditions: UWB1.289 ovarian carcinoma cells, stronger effect = higher value;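 also: cells exposed to compound for four days; 0% = vehicle DMSO and 100% = killing by high DMSO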
# [5] = LFS_MB_2R medulloblastoma cell growth inhibition, synergistic combos for chromothripsis tumors, cisplatin combos (AID 1671457); conditions: LFS_MB_2R medulloblastoma cells, stronger effect = higher value;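 also: cells exposed to compound for four days before readout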
# [6] = MDA-MB-436 breast carcinoma cell growth inhibition, synergistic combos for chromothripsis tumors, BGB or cisplatin combos (AID 1671458; call rule not given here;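 also: cells exposed for 96 hours; 0% = vehicle DMSO and 100% = killing by high DMSO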); conditions: MDA-MB-436 breast carcinoma growth inhibition, drug combinations, stronger effect = higher value
# [7] = UWB1.289_BRCA1 ovarian cancer growth, cell-based, BGB or cisplatin combinations (AID 1671459); conditions: UWB1.289 BRCA1 ovarian carcinoma, drug combinations, stronger effect = higher value
# [8] = human astrocyte viability loss, single and combined drugs, cytotoxicity control for chromothriptic childhood tumor combination screen, cell-based, BGB or cisplatin IC20 combos (AID 1671460); conditions: Human astrocytes, drug combinations, stronger effect = higher value;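 also: cells exposed to compounds for 96 hours before viability readout; 0% = vehicle and 100% = killing control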
# [9] = growth inhibition of BT084 medulloblastoma cells, cell-based, ICGC_MB145, cisplatin and BGB IC40 combos (AID 1671461); conditions: drug combinations, stronger effect = higher value;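 also: cells exposed to drugs for 96 hours; 0% = vehicle DMSO and 100% = high DMSO full killing control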
# [10] = growth inhibition of RCMB18 medulloblastoma cells, cell-based, cisplatin and BGB IC40 combos (AID 1671462); conditions: stronger effect = higher value;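 also: cells exposed to compound for four days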
# [11] = growth inhibition of CRL1545 osteosarcoma cells, cell-based, cisplatin and BGB IC20 combos (AID 1671464); conditions: stronger effect = higher value;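 also: cells exposed to compound for 96 hours before readout; 0% = vehicle DMSO and 100% = high DMSO killing control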
# [12] = protection of motor neurons from glutamate death, cell-based, TUNEL DNA degradation staining, MNGlu (AID 1594; call rule not given here); conditions: glutamate-induced death, at 1 µM, stronger effect = higher value
# [13] = inhibitors of Cryptococcus chitosan production, flow cytometry, Cibacron Brilliant Red staining (AID 1347148; call rule not given here;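 also: compound exposure lasted three days at 37 degrees C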); conditions: Cryptococcus neoformans chitosan, stronger effect = lower value; at 99.1 µM unless noted
# [14] = protection against mutant huntingtin cytotoxicity, PC12 cells, LDH release (AID 1610); conditions: PC12 mutant huntingtin toxicity, final LDH at 4 uM, stronger effect = lower value
# [15] = test system: Aerobactin synthetase IucA (Klebsiella pneumoniae); assay: IucA aerobactin synthetase inhibitors, biochemical, Tocris library, absorbance (AID 1345561; call rule not given here;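 also: 100% = enzyme without compound and 0% = no enzyme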); conditions: purified IucA enzyme assay, absorbance (OD) read-out; stronger effect = lower value;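 tested at 8 µM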
# [16] = modifiers of HSF1 nuclear foci, imaging, Selleck Cancer Library (AID 1347162; in the data active = plate-normalised HSF1 focus index below about 0.46); conditions: human cells, at 10 µM; SSMD: measured here: HSF1 foci SSMD mean; cell count: measured here: cell number; plate-normalised HSF1 focus index: stronger effect = lower value
# [17] = measured here: combination with BGB IC40, at 0.05 µM
# [18] = measured here: combination with cisplatin, at 0.5 µM
# [19] = measured here: combination with cisplatin, at 5 µM
# [20] = measured here: combination with BGB at IC20, at 0.5 µM
# [21] = measured here: combination with cisplatin at IC20, at 0.5 µM
# [22] = measured here: combo with BGB at IC20, at 0.5 µM
# [23] = measured here: combo with cisplatin at IC20, at 0.5 µM
# [24] = measured here: inhibition with BGB combination, at 0.05 µM
# [25] = measured here: inhibition with cisplatin combination, at 0.05 µM
# [26] = measured here: BGB combination, at 0.5 µM
# [27] = measured here: BGB combination, at 5 µM
# [28] = measured here: cisplatin combination, at 0.5 µM
# [29] = measured here: cisplatin combination, at 5 µM
# [30] = BGB combination, concentration series, at 5 µM
# [31] = cisplatin combination, concentration series, at 5 µM
# [32] = measured here: combo with BGB IC20, at 0.5 µM
# [33] = measured here: combo with cisplatin IC20, at 0.5 µM
# [34] = cisplatin combination, at 0.5 µM
# [35] = measured here: BGB IC40 combination 0.05 uM, at 0.05 µM
# [36] = measured here: BGB IC40 combination, at 0.05 µM
# [37] = measured here: with BGB IC20 combination, at 0.5 µM
# [38] = measured here: with cisplatin IC20 combination, at 0.5 µM
compound,measurement,setting,value
CCn1cc(C(=O)O)c(=O)c2cc(F)c(N3CCN(C)CC3)cc21,inhibition,[1]; at 0.5 µM,-35.2% (inactive) and -9.17% (inactive)
same,inhibition,[1]; [17],-12.2% and -6.93%
same,inhibition,[1]; [18],-66.1% and -0.499%
same,inhibition,[1]; [19],-52.8% and 11.3%
same,inhibition,[2]; at 0.5 µM,-41.2% (inactive) and 7.78% (inactive)
same,inhibition,[2]; [20],-48.5% and 10.5%
same,inhibition,[2]; [21],-57.7% and 40.3%
same,inhibition,[3]; at 0.5 µM,-16.4% (inactive) and 1.14% (inactive)
same,inhibition,[3]; [22],-17.4% and 6.49%
same,inhibition,[3]; [23],-24.9% and -8.23%
same,inhibition,[4]; at 0.5 µM,-8.81% (inactive) and 8.67% (inactive)
same,inhibition,[4]; [24],-24.8% and -1.17%
same,inhibition,[4]; [25],-21.6% and 2.48%
same,inhibition,[5]; at 0.5 µM,-5.46% (inactive) and 1.79% (inactive)
same,inhibition,[5]; [18],3.08% and 3.79%
same,inhibition,[5]; [19],-14.9% and -26.1%
same,inhibition,[6]; at 0.5 µM,-8.42% (inactive) and -1.21% (inactive)
same,inhibition,[6]; [26],-5.87% and 9.12%
same,inhibition,[6]; [27],-7.49% and 1.82%
same,inhibition,[6]; [28],-16.3% and -4.65%
same,inhibition,[6]; [29],-9.37% and -6.1%
same,inhibition,[7]; [30],-6.71% and 0.813%
same,inhibition,[7]; at 0.5 µM,-17.9% (inactive) and 5.05% (inactive)
same,inhibition,[7]; [31],-12.6% and 1.69%
same,inhibition,[8]; at 0.5 µM,-3.63% (inactive) and -0.44% (inactive)
same,inhibition,[8]; [32],1.4% and 4.59%
same,inhibition,[8]; [33],-18.3% and 1.72%
same,inhibition,[9]; at 0.5 µM,-1.86% (inactive) and 3.84% (inactive)
same,inhibition,[9]; [34],-11.9% and -2.51%
same,inhibition,"[9]; cisplatin combination, at 5 µM",-69% and 6.95%
same,inhibition,[9]; [35],-0.823% and 30.3%
same,inhibition,"[9]; single agent, at 5 µM",-6.24% and -12.7%
same,inhibition,[10]; at 0.5 µM,-15.3% (inactive) and 13.4% (inactive)
same,inhibition,"[10]; cisplatin combo, at 5 µM",-13.1% and 21.2%
same,inhibition,[10]; [36],11.2% and 6.78%
same,inhibition,[10]; [18],-34.9% and 34.7%
same,inhibition,"[10]; single agent, at 5 µM",-30.4% and 4.8%
same,inhibition,[11]; at 0.5 µM,-40.9% (inactive) and -9.39% (inactive)
same,inhibition,[11]; [37],-21.3% and -8%
same,inhibition,[11]; [38],-50.7% and -12.6%
same,inhibition,"[11]; single agent, at 0.05 µM",3.45% and -1.09%
same,inhibition,"[11]; single agent, at 5 µM",-27.1% and 1.32%
Cn1cnc([N+](=O)[O-])c1Sc1ncnc2nc[nH]c12,inhibition,[1]; at 0.5 µM,-1.99% (inactive) and -33.4% (inactive)
same,inhibition,[1]; [17],-14.2% and -22.8%
same,inhibition,[1]; [18],-2.77% and -51.2%
same,inhibition,[1]; [19],10.1% and -28.7%
same,inhibition,[2]; at 0.5 µM,-39.2% (inactive) and -50.5% (inactive)
same,inhibition,[2]; [20],-37.7% and -16.5%
same,inhibition,[2]; [21],-43.1% and -68.9%
same,inhibition,[3]; at 0.5 µM,-1.96% (inactive) and 2.76% (inactive)
same,inhibition,[3]; [22],-3.82% and 4.08%
same,inhibition,[3]; [23],-5.61% and 15.3%
same,inhibition,[4]; at 0.5 µM,39.3% (inactive) and 42.9% (inactive)
same,inhibition,[4]; [24],-15.3% and -18.7%
same,inhibition,[4]; [25],-7.01% and -1.15%
same,inhibition,[5]; at 0.5 µM,-16.6% (inactive) and -22.7% (inactive)
same,inhibition,[5]; [18],-17.1% and -11.6%
same,inhibition,[5]; [19],-20.9% and -25.4%
same,inhibition,[6]; at 0.5 µM,-2.35% (inactive) and 8.87% (inactive)
same,inhibition,[6]; [26],-11.4% and 6.51%
same,inhibition,[6]; [27],17.6% and 21.4%
same,inhibition,[6]; [28],-16% and 2.87%
same,inhibition,[6]; [29],26.8% and 35.6%
same,inhibition,[7]; [30],90.9% and 88.9%
same,inhibition,[7]; at 0.5 µM,37.4% (inactive) and 50.2% (inactive)
same,inhibition,[7]; [31],96.5% and 101%
same,inhibition,[8]; at 0.5 µM,-1.25% (inactive) and 13.6% (inactive)
same,inhibition,[8]; [32],5.14% and 24.1%
same,inhibition,[8]; [33],-7.22% and 6.12%
same,inhibition,[9]; at 0.5 µM,-16.8% (inactive) and 4.68% (inactive)
same,inhibition,[9]; [34],-15.8% and -6.89%
same,inhibition,"[9]; cisplatin combination, at 5 µM",-45.6% and -9.16%
same,inhibition,[9]; [35],2.92% and 62.8%
same,inhibition,"[9]; single agent, at 5 µM",-13.5% and -5.72%
same,inhibition,[10]; at 0.5 µM,-11.9% (inactive) and -11.3% (inactive)
same,inhibition,"[10]; cisplatin combo, at 5 µM",4.98% and -8.51%
same,inhibition,[10]; [36],-6.18% and -2.54%
same,inhibition,[10]; [18],-8.48% and -16.8%
same,inhibition,"[10]; single agent, at 5 µM",-19.3% and -29.9%
same,inhibition,[11]; at 0.5 µM,-10.1% (inactive) and 15.6% (inactive)
same,inhibition,[11]; [37],23.3% and -13%
same,inhibition,[11]; [38],-26.8% and 29.9%
same,inhibition,"[11]; single agent, at 0.05 µM",10.6% and 46.1%
same,inhibition,"[11]; single agent, at 5 µM",25.6% and 21%
O=C(CCCN1CC=C(n2c(=O)[nH]c3ccccc32)CC1)c1ccc(F)cc1,protection,[12],35% (active)
CC(N=C(NC#N)Nc1ccncc1)C(C)(C)C (centres undefined),fold fluorescence,[13],3.41 [at 203.8 µM] (inactive)
Cc1ccc(S(=O)(=O)NC(=O)NN2CCCCCC2)cc1,fold fluorescence,[13],4.87 [at 160.6 µM] (inactive)
OCCN1CCN(CCCN2c3ccccc3Sc3ccc(Cl)cc32)CC1,normalised LDH release,[14],0.608
CCCCNC(=O)NS(=O)(=O)c1ccc(C)cc1,fold fluorescence,[13],3.24 [at 184.9 µM] (inactive)
CCN(CC)CCNC(=O)c1ccc(N)cc1,fold fluorescence,[13],4.18 [at 212.5 µM] (inactive)
CC(C)(C)NC[C@H](O)COc1nsnc1N1CCOCC1,remaining activity,[15],95.7% (inactive)
C[C@]12CCC(=O)C=C1CC[C@@H]1[C@@H]2[C@@H](O)C[C@@]2(C)[C@H]1CC[C@]2(O)C(=O)CO,SSMD,[16],2.5
same,cell count,[16],6980
same,plate-normalised HSF1 focus index,[16],1.13 (inactive)
